Screens from PubChem BioAssay.
Sampled rows, rich in hits. Any-hit rate of the full collection: about 6.2%.
KB-3-1 cytotox = kills parental KB-3-1 adenocarcinoma cells; KB-3-1 viability, CellTiter-Glo ATP luminescence, 72 h; Potency, µM (top dose mostly 46.1 µM), actives largely listed as cytotoxic; 400,000 tested, 1.4% active; also: nearly all actives have a fitted effect of over 60% in size
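72 h, 37 °C compound treatment of KB-3-1 parental cells; CellTiter-Glo added, 10 min, luminescence read. Data corrected against DMSO-only plates and normalized before curve fitting.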
HT1080 IDH1KD tx = toxicity to HT-1080 IDH1 knockdown cells (counter line). HT-1080 IDH1 knockdown viability, ATP luminescence, 48 h. Potency, µM (doses to about 46.1 µM), usual class: cytotoxic. 360,000 tested, 2% active. AID 686971
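HT-1080-IDH1KD cells (IDH1 knocked down), 750/well in RPMI with 5% FBS, treated with compound 48 h at 37 degrees C. Viability by CellTiter-Glo luminescence, normalised to DMSO and no-cell wells; concentration-response curves classed.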
HT1080-NT tox = kills 2HG-producing HT-1080-NT fibrosarcoma cells. HT-1080-NT fibrosarcoma viability, CellTiter-Glo ATP luminescence, 48 h. Potency, µM (highest dose often 46.1 µM), usual class: cytotoxic. 360,000 tested, 1.6% active. AID 686970;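 also: NT is the 2HG producing partner of a matched IDH1 knockdown line; nearly all actives have a fitted effect of over 55% in size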
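HT-1080-NT fibrosarcoma cells (2HG-overproducing), 750 cells/well in RPMI with 5% FBS, dosed after 2 h and incubated 48 h at 37C. CellTiter-Glo luminescence normalized to DMSO and no-cell wells; concentration-response curves fitted and classed.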
ATXN2 expr inh = ATXN2 expression inhibition; HEK-293 ATXN2-luciferase reporter, luminescence, 24 h; Potency, µM (top dose mostly 57 µM), usual class: inhibitors; 360,000 tested, 0.72% active; AID 1745845; also: nearly all actives have a fitted effect of over 55% in size
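ATXN2-luciferase reporter cells (luciferase flanked by upstream and downstream ATXN2 gene portions) were treated 24 h at 37 °C with compounds at up to 57 uM. SteadyGlo luminescence gave expression; GF-AFC fluorescence gave viability.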
ATXN viability = reduces viability in counter-screen for ATXN expression inhibitors | 400,000 tested, 0.49% active | AID 651635 | Potency, µM (top dose mostly 56.7 µM), most hits filed as cytotoxic | S2 cells (HEK-293 line with an ATXN2-luciferase reporter) viability, CellTiter-Fluor protease fluorescence, 24 h; also: nearly all actives have a fitted effect of over 40% in size
KB-V1 cytotox = kills drug-selected multidrug resistant KB-V1 cells | KB-V1 MDR cells viability, CellTiter-Glo, 72 h | 400,000 tested, 3.4% active | Potency, µM (highest dose often 46.1 µM), actives largely listed as cytotoxic; also: nearly all actives have a fitted effect of over 60% in size
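Cells of the MDR subline KB-V1 are plated, dosed with compound at multiple concentrations, and incubated 72 h at 37 degrees C; CellTiter-Glo is then added and luminescence read after 10 min.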
Hits are given with their value; - = inactive; ? = inconclusive; . = no result given; [ ] = another dose, or the depositor's remark. Calls follow the shape of the dose curve; as a rule, active = well fitted curve in the direction sought with a large enough effect; inconclusive = small, poorly fitted or top-dose-only effect, or another doubt; inactive = no such curve, though single readings can be large; an effect the other way counts as inactive or inconclusive.

SMILES	KB-3-1 cytotox	HT1080 IDH1KD tx	HT1080-NT tox	ATXN2 expr inh	ATXN viability	KB-V1 cytotox
Cc1cc2nccc(/C=C/c3ccc(N(C)C)cc3)c2cc1C	-	.	.	.	.	-
COc1cc(/C=N/NS(=O)(=O)c2ccc(C)cc2)ccc1OCc1ccc(C(=O)O)cc1	-	-	-	-	-	-
CCCCN(CCCC)C(=O)CSc1nnc(-c2cc(OC)c(OC)c(OC)c2)o1	?	-	-	-	-	13µM
CCn1c(N2CCN(S(=O)(=O)CC)CC2)nc2ccccc21	-	-	-	-	-	?
CCc1ccc(C2=C(C)C(N3CCC(C(=O)Nc4ccc(F)cc4)CC3)=NS2(=O)=O)cc1	-	.	.	?	.	-
C#CCN(C[C@@H]1[C@@H](OC(=O)NC2CCCC2)[C@@H](OC(=O)NC2CCCC2)Cn2c(=O)ccc(=O)n21)S(=O)(=O)c1ccc(C)cc1	-	8.2µM	7.31µM	?	11.2µM	-
CCOc1ccc(OCc2cccc(C(=O)N3CCCCCC3)c2)cc1	-	-	-	.	-	?
COc1cccc(CNS(=O)(=O)c2ccc3[nH]c4c(c3c2)CCCCC4)c1	20.6µM	.	.	?	?	20.6µM
COc1cc(CNC(C)c2ccccc2)cc(Br)c1OCc1ccccc1 (centres undefined)	?	?	16µM	?	?	?
Nc1nc2ccccc2n1C(=O)CCc1ccccc1	18.4µM	-	?	-	-	-
CSC(=NC(C)c1ccccc1)NS(=O)(=O)c1cccs1 (centres undefined)	?	-	-	-	-	23.1µM
C[C@@H]1[C@H](C)CC[C@]2(C(=O)O)CC[C@]3(C)C(=CC[C@@H]4[C@@]5(C)C[C@@H](O)[C@H](O)[C@@](C)(CO)[C@H]5CC[C@]43C)[C@@H]12	.	.	.	-	.	.
CCOC(=O)c1cnc2ccc(OCC)cc2c1NCc1ccccc1	?	?	-	?	?	1.84µM
Cc1cc(O)cc2c1O[C@](C)(CCC(=O)O)CC2	.	-	-	.	.	.
Fc1ccc(-c2csc3ncnc(N4CCN(Cc5ccccc5)CC4)c23)cc1	.	-	-	-	?	.
Cc1c(C(=O)OCCOc2ccccc2)[nH]c2c1C(=O)CC(c1ccc(C(C)(C)C)cc1)C2 (centres undefined)	-	.	.	-	-	-
CCn1c2ccccc2c2cc(/C=N/NC(=O)c3cccc(C)c3)ccc21	?	?	-	?	-	5.8µM
O=C(CCNS(=O)(=O)c1ccc2c(c1)CCN2C(=O)C1CC1)N1CCN(c2cccc(C(F)(F)F)c2)CC1	?	.	.	?	-	-
Cc1sc2nc(CN3CCOCC3)nc(NS(=O)(=O)c3ccccc3)c2c1C	-	-	-	-	-	-
Nc1ccc(-c2nc3ccc(N)cc3s2)cc1	-	-	-	20µM	-	-
CCC1C(=O)NCCN1Cc1ccc2c(c1)CN(Cc1cccc(OC)c1)CCO2 (centres undefined)	.	.	.	.	-	.
Cn1nc(-c2ccc(Cl)cc2)nc2c(=O)n(C)c(=O)nc1-2	-	.	.	.	.	-
CCCCCCNC(=O)c1cn(CC)c2cc(N3CCN(C)CC3)c(F)cc2c1=O	-	?	16.4µM	?	?	-
O=C(c1ccc(Cl)c(S(=O)(=O)N2CCOCC2)c1)N1CCN(c2ccccn2)CC1	-	-	-	.	-	-
N#CCc1nc2c3c4c(sc3ncn2n1)CCCC4	2.31µM	-	-	.	-	?
SMILES	KB-3-1 cytotox	HT1080 IDH1KD tx	HT1080-NT tox	ATXN2 expr inh	ATXN viability	KB-V1 cytotox
COc1ccc(Nc2c3c(nc4ccc(NC(=O)c5cc(Cl)ccc5OC)cc24)CCCC3)cc1OC	?	.	.	3.16µM	7.08µM	?
O=c1[nH]c(=O)n(Cc2ccco2)c2c1C(C(F)(F)F)(C(F)(F)F)N=C(CCC1CCCCC1)N2	-	-	-	.	.	-
N#Cc1ccc(NC(=O)COCc2cc(-c3ccc(F)cc3)on2)cc1	-	.	.	-	?	?
CC(C)c1ccc(Nc2ncc3c(n2)CCN(C(=O)Nc2ccc(F)c(Cl)c2)C3)cc1	?	?	?	-	-	18µM
O=c1[nH]nc(OCCCc2ccc(Cl)cc2)c(NCc2cccnc2)c1Br	.	.	.	24µM	.	.
O=C(Nc1ccc(Cl)c(Cl)c1)N(Cc1c[nH]c2ccccc12)C1CCCCC1	-	.	.	-	?	-
O=S(=O)(Nc1cccc(F)c1)c1ccc2[nH]c3c(c2c1)CCCCC3	-	.	.	-	28.2µM	-
CC(C)c1ccc(OCC(=O)N(c2ccccn2)C2CCCCC2)cc1	-	-	-	-	-	-
CC(C)(C)c1ccc(Oc2ccc(NC(=O)CCC(=O)OCC(=O)c3ccccc3)cc2)cc1	-	.	.	-	?	-
Clc1ccccc1COc1ccc(/C=N/n2cnnc2)cc1	-	-	-	-	-	?
COc1ccccc1NC(=O)N1CCN(c2ccnc3cc(Cl)ccc23)CC1	-	-	-	-	-	-
O=C(N/N=C/c1c[nH]c2ccccc12)C1COc2ccccc2O1 (centres undefined)	5.8µM	5.8µM	3.7µM	-	?	2.6µM
O=C(Nc1ccc(Nc2ccccc2)cc1)c1ccc(Br)o1	?	?	-	-	-	13µM
O=C(NCCNC(=O)c1ccccn1)c1ccc(Cl)cc1	-	-	-	-	-	-
CCOC(=O)Nc1ccc2nc(-c3cscn3)[nH]c2c1	2.6µM	26µM	?	.	-	3.7µM
O=C(C1COc2ccccc2O1)N1CCN(S(=O)(=O)c2cc(F)ccc2F)CC1 (centres undefined)	-	-	-	-	-	-
COc1cc(NC(=O)C(Cc2ccccc2)NS(=O)(=O)c2cccs2)cc(OC)c1 (centres undefined)	?	.	.	-	-	?
COc1ccc2c(c1)[nH]c1c(=O)n(Cc3ccco3)cnc12	?	?	?	-	?	14.6µM
CCn1c2c(c(=O)n3ncc(C(=O)Nc4ccc(OC(F)(F)F)cc4)c13)CN(Cc1ccc(OC)cc1)CC2	-	.	.	-	-	-
CC(=O)Nc1cn(-c2ccccc2)nc1-c1ccccc1	-	-	-	-[11.3 µM]	-	-
O=C(Nc1ccc(OC(F)(F)F)cc1)N1CCc2nc(NCc3cccc(Oc4ccccc4)c3)ncc2C1	?	23µM	?	-	-	13µM
CC/C(=C/c1ccccc1OC)c1cc(-c2ccccc2)cc2oc3ccccc3c12	-	.	.	.	.	-
Cc1ccc(-n2cc(CNCCc3ncc(C)[nH]3)c(-c3ccc(F)cc3)n2)cc1	?	20.6µM	16.4µM	25.1µM	?	?
C=C1C(=O)OC2C=C(CO)C3OC3C3OC3(C)CC(OC(=O)/C(=C/C)COC(C)=O)C12 (centres undefined)	?	5.2µM	-	?	.	-
CCS(=O)(=O)c1ncc(Cl)c(C(=O)Nc2ccccc2OC)n1	2.6µM	?	-	?	.	?
CC(=O)C1=C(C)OC(N)=C(C#N)C1c1cccc([N+](=O)[O-])c1 (centres undefined)	-	-	-	-	-	-
CC(=O)NCC(=O)NCC1Cc2cc(C)cc(-c3ccccn3)c2O1 (centres undefined)	.	.	.	.	-	.
COC(=O)c1ccc2c(=O)n(CCc3ccc(S(N)(=O)=O)cc3)c(SCC(=O)C(C)(C)C)nc2c1	-	.	.	-	?	-
